Measurements published in PubChem BioAssay AID1159580 (chemical genetic matrix, 2015).
“And” between values parts separate entries of the source, which are not always exact repeats. Identical values can stand only once. Among all 5,500 compounds or so, about 2,000 (36%) were called active. Roughly 18% stayed inconclusive and do not appear here. Cut-off read from the data, not from the text of the source: active = normalized growth mostly below about 0.91 (no sharp cut-off); inconclusive = no clear call, values can overlap the other calls; inactive = mostly above about 0.92. This is one part of the list.

Assay: chemical genetic growth profiling, strain panel (AID 1159580);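 note: tested at 20 µM; growth read once vehicle control cultures reached saturation at 30 °C; 1 = growth at the plate median or of vehicle wells; lower values mean less growth of the strain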
Details: S. cerevisiae deletion strains, growth OD

Measured: normalized growth

CC(=O)OCC[C@H](C)CCC=C(C)C
inactive: locus YAL013W, strain DEP1, hits give low values 1 | locus YAL021C, strain ccr4, hits give low values 0.993 | locus YAL026C, strain drs2, hits give low values 0.993 | locus YAL030W, strain snc1, hits give low values 0.989 | locus YBL061C, strain skt5, hits give low values 0.992 | locus YBR009C, strain hhf1, hits give low values 1.06 | locus YBR021W, strain FUR4, hits give low values 0.991 | locus YBR023C, strain chs3, hits give low values 0.995 | locus YBR171W, strain sec66, hits give low values 0.983 | locus YBR229C, strain ROT2, hits give low values 1.01 | locus YBR231C, strain swc5, hits give low values 0.986 | locus YBR279W, strain paf1, hits give low values 0.997 | locus YCL011C, strain gbp2, hits give low values 1.01 | locus YCL016C, strain dcc1, hits give low values 0.994 | locus YCL029C, strain bik1, hits give low values 1.03 | locus YCL061C, strain MRC1, hits give low values 1 | locus YCL069W, strain vba3, hits give low values 0.989 | locus YCR088W, strain abp1, hits give low values 0.989 | locus YDL005C, strain med2, hits give low values 0.978 | locus YDL035C, strain GPR1, hits give low values 1.02 | locus YDL040C, strain nat1, hits give low values 0.993 | locus YDL074C, strain BRE1, hits give low values 1.05 | locus YDL101C, strain DUN1, hits give low values 1.01 | locus YDL185W, strain tfp1, hits give low values 1.02 | locus YDL192W, strain arf1, hits give low values 1.04 | locus YDR001C, strain nth1, hits give low values 0.998 | locus YDR069C, strain doa4, hits give low values 0.991 | locus YDR101C, strain arx1, hits give low values 1.03 | locus YDR137W, strain rgp1, hits give low values 0.974 | locus YDR150W, strain NUM1, hits give low values 1.01 | locus YDR159W, strain sac3, hits give low values 1.02 | locus YDR162C, strain NBP2, hits give low values 1.01 | locus YDR195W, strain ref2 0.949 | locus YDR297W, strain sur2, hits give low values 1.01 | locus YDR318W, strain mcm21, hits give low values 1.02 | locus YDR334W, strain swr1, hits give low values 0.998 | locus YDR335W, strain msn5, hits give low values 0.992 | locus YDR388W, hits give low values 1.02 | locus YDR392W, strain spt3, hits give low values 0.966 | locus YDR502C, strain sam2, hits give low values 1.01 | locus YEL003W, strain gim4, hits give low values 1 | locus YEL037C, strain rad23, hits give low values 0.995 | locus YEL061C, strain CIN8 (second series), hits give low values 1.03 | locus YEL061C, strain CIN8, hits give low values 1.01 | locus YER015W, strain faa2, hits give low values 0.993 | locus YER016W, strain bim1, hits give low values 0.962 | locus YER110C, hits give low values 1.03 | locus YER111C, strain swi4, hits give low values 0.992 | locus YER155C, strain BEM2 (second series), hits give low values 0.973 | locus YER155C, strain BEM2, hits give low values 0.988 | locus YER167W, strain BCK2, hits give low values 1.01 | locus YFR010W, strain ubp6, hits give low values 1.01 | locus YGL078C, strain dbp3, hits give low values 1.01 | locus YGL086W, strain mad1, hits give low values 1.01 | locus YGL167C, strain pmr1, hits give low values 0.99 | locus YGL173C, strain kem1, hits give low values 0.986 | locus YGL227W, strain vid30, hits give low values 0.987 | locus YGL240W, strain doc1, hits give low values 0.978 | locus YGL248W, strain PDE1, hits give low values 1.02 | locus YGL253W, strain hxk2, hits give low values 0.997 | locus YGR135W, strain pre9, hits give low values 1.06 | locus YGR252W, strain gcn5, hits give low values 1.06 | locus YHR013C, strain ard1, hits give low values 0.967 | locus YHR027C, strain rpn1, hits give low values 0.99 | locus YHR030C, strain SLT2, hits give low values 1 and 1.01 | locus YHR079C, strain IRE1 (second series), hits give low values 1.02 | locus YHR079C, strain IRE1, hits give low values 1.01 | locus YHR094C, strain hxt1, hits give low values 1.02 | locus YHR129C, strain ARP1, hits give low values 0.999 | locus YHR142W, strain chs7, hits give low values 0.988 | locus YHR200W, strain rpn10, hits give low values 1.03 | locus YIL066C, strain RNR3, hits give low values 1.01 | locus YIL073C, strain SPO22, hits give low values 1.1 | locus YIL125W, strain kgd1, hits give low values 1.01 | locus YIR030C, strain dcg1, hits give low values 1.02 | locus YJL092W, strain hpr5, hits give low values 0.999 | locus YJL095W, strain BCK1 (second series), hits give low values 0.99 | locus YJL095W, strain BCK1, hits give low values 1.02 | locus YJL115W, strain asf1, hits give low values 0.991 | locus YJL129C, strain trk1, hits give low values 0.968 | locus YJL134W, strain LCB3, hits give low values 1.01 | locus YJL154C, strain vps35, hits give low values 0.981 | locus YJL164C, strain tpk1, hits give low values 1.02 | locus YJL166W, strain qcr8, hits give low values 0.96 | locus YJL168C, strain set2, hits give low values 1.02 | locus YJL187C, strain SWE1 (second series), hits give low values 1.02 | locus YJL187C, strain SWE1, hits give low values 0.982
